Assay results published in PubChem BioAssay AID652283 (National Center for Advancing Translational Sciences (NCATS), 2013).
Inconclusive results are not listed. Values without a mark were called inactive. Calls of active or inactive are those of the source. Calls come from the whole dose curve; as a rule, active = well fitted inhibition curve with a large enough effect; inconclusive = small, poorly fitted or top-dose-only effect; inactive = no such curve, though single readings can be large or run the other way.

Assay: qHTS Assay for Lipid Storage Modulators: COS7 Assay against Probe and Analogs
Details: COS7 lipid droplet area, BODIPY imaging, 18 h
From the text: Storing lipids as a reservoir for energy or the anabolism of elementary metabolites is a common feature of probably all cells and is conserved from bacteria to humans. The universal cellular lipid storage organelle is the so-called lipid storage droplet (LD). Although ubiquitous, LDs share a simple structure composed of a hydrophobic core that harbors the storage lipids, which is shielded by a droplet-specific phospholipid monolayer to which proteins are attached. The current model of LD biogenesis involves an incorporation of the lipid core into the membrane leaflets of the endoplasmic reticulum (ER) followed by a subsequent budding-like maturation of a LD, which ultimately pinches off. Once released, LD volume can increase by localized lipogenesis or fusion of existing droplets. Storage lipids are re-mobilized enzymatically by lipase activity. Lipase regulation in the adipocyte is heavily studied and involves multiple components including catecholamine signaling, the LD-associated proteins Perilipin and comparative gene identification-58 (CGI-58) and at least two lipases named hormone sensitive lipase (HSL) and adipocyte triglyceride lipase (ATGL). LD regulation outside of the adipocyte is poorly understood and only few components are known. However, there is an urgent need to learn more about ectopic fat depots as mislocalized storage of lipids, for example in the liver or muscle, is an eminent health problem associated with insulin resistance or the metabolic syndrome. We developed a laser-scanning cytometer assay to enable 1,536-well screening and combined the results of the small molecules screen with an RNAi database based on lipid storage. In this assay we tested analogs of the probe against a mammalian cell line (COS7), to see if these small molecules could disrupt lipid storage. NIH Molecular Libraries Probe Production Centers Network [MLPCN] NIH Chemical Genomics Center [NCGC] MLPCN Grant: MH085686 Assay Submitter (PI): Mathias Beller, Max-Planck-Institut fur Biophysikalische Chemie
COS7 cells were obtained from ATCC (CRL-1651), 5500 cells/well were dispensed into Corning 96 well imaging plate (catalog # 3340), and cultured in 100 uL of 1:1 DMEM medium (PAA) contain 10% fetal bovine serum (FBS) for 24 hours at 37 degrees C, 95% humidity, and 5% CO2. The medium was exchanged for compound treatment. Compound treatment occurred in 150 microL serum reduced medium (5% FBS) and 0.2% DMSO in presence of 400 microM oleic acid for 17-18 h. Cells were then fixed (3.7 % formaldehyde in PBS, 5 min), permeabilized (0.1% Triton X100, 5 min) and washed three times with PBS. Lipid droplets (1:2000 BODIPY 493/503) and nuclei (1:1000 Hoechst 33342) were stained for 1h. Imaging was performed in a Zeiss Axiovert automatic microscope. Number of lipid droplet accumulated in […] cells were analyzed using visual examination of the microscopic images and additional quantification by image segmentation using Cell Profiler.
For `CCOc1ccc(CCNC(=O)c2cc3ccccc3n2Cc2cccc(C)c2)cc1OCC`, the Potency was 264 nM (active). For `CCOc1ccc(CCNC(=O)c2cc3ccccc3n2Cc2ccccn2)cc1OCC`, the Potency was 1660 nM (active). `CCOc1ccc(CCNC(=O)c2cc3cnccc3n2Cc2cccc(C)c2)cc1OCC` gave a max response of -13.8%. For `CCOc1ccc(CCNC(=O)c2cc3ncccc3n2Cc2cccc(C)n2)cc1OCC`, the max response was -5.54%. In the case of `CCOc1ccc(CCNC(=O)c2cc3sccc3n2Cc2ccc(F)cc2F)cc1OCC`, the Potency is reported as 1180 nM (active). Work on `CCOc1ccc(CCNC(=O)c2cc3ccncc3n2Cc2cccc(C)n2)cc1OCC` yielded a max response of -22.2%. In the case of `CCOc1ccc(CCNC(=O)c2cc3ccccc3n2CCN2CCOCC2)cc1OCC`, the Potency is reported as 5260 nM (active). `CCOc1ccc(CCNC(=O)c2cc3ncccc3n2Cc2cccc(C)c2)cc1OCC` showed a max response of 6.92%. For `CCOc1ccc(CCNC(=O)c2ccccc2)cc1OCC`, the max response was -7.94%. In the case of `CCOc1ccc(CCNC(=O)c2cc3ccccc3n2Cc2cccc(C)n2)cc1OCC`, the Potency is reported as 590 nM (active). Work on `CCOc1ccc(CCNC(=O)c2cc3cccnc3n2Cc2cccc(C)c2)cc1OCC` yielded a max response of 0%. With `CCOc1ccc(CCNC(=O)c2ccc(C(=O)c3ccccc3)cc2)cc1OCC` the max response was -5.7%. In the case of `CCOC(=O)C1CCN(C(=O)C2(NC(=O)Nc3ccccc3Cl)CCCC2)CC1`, the Potency is reported as 5870 nM (active). `CCOc1ccc(CCNC(=O)c2cc3cnccc3n2Cc2cccc(C)n2)cc1OCC` gave a max response of -1.53%. For `CCOc1ccc(CCNC(=O)c2cc3ccncc3n2Cc2cccc(C)c2)cc1OCC`, the max response was -1.73%.
